This is a sample that favours compounds with a hit; in the whole collection about 5.6% have one here.
PKM2 act: increases activity of human pyruvate kinase M2; P14618; purified PKM2, Kinase-Glo ATP luminescence, activation; response scale: 0% is enzyme alone, no compound; Potency, µM (top dose mostly 57.5 µM), actives largely listed as activators; hit rate 0.34% among 260,000; also: nearly all actives have a fitted effect of over 55% in size
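Purified hPK-M2 (>95% pure) converted ADP (0.1 mM final) to ATP with 0.5 mM PEP in 50 mM imidazole pH7.2, KCl, MgCl2, Tween 20, BSA; 1 h at room temperature. ATP detected by Kinase-Glo luminescence.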
CtBP-E1A inh: blocks the CtBP interaction with E1A; AlphaScreen GST-E1A/His-CtBP binding, 1536-well; hits give low values; activity change, % (test concentration not listed); hit rate 0.49% among 340,000; in the data active = activity change below about -65%; inconclusive = mostly about -30% to -63%
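Steps: dispense buffer (Tris pH 8.0, NaCl 300 mM, TCEP 1 mM, BSA, Tween 20); add 5X protein mix (GST-E1A, His-CtBP, 125 nM each); pin 23 nL compound; 2 h at 37 °C, dark; add 5X beads (50 ug/mL); 1 h; read.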
Gal4-VP16 FLuc: Gal4-VP16 reporter inhibition counter-screen. AID 2546. Drosophila S2 Gal4-VP16 UAS-luciferase, luminescence, 20 h. Potency, µM (top dose mostly 53.6 µM), hits mostly inhibitors. hit rate 3.5% among 310,000;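 also: Gal4-VP16 expression switched on by copper sulfate through the metallothionein promoter; nearly all actives have a fitted effect of over 50% in size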
RORgamma inh: ROR gamma (mouse) transcription inhibition. hit rate 5.4% among 310,000. Potency, µM (doses to about 53.6 µM), most hits filed as inhibitors. Drosophila S2 Gal4-RORgamma UAS-luciferase reporter, 20 h. AID 2551; also: nearly all actives have a fitted effect of over 60% in size
Target sequence (P51450 whole entry, looked up, the tested form may be a part): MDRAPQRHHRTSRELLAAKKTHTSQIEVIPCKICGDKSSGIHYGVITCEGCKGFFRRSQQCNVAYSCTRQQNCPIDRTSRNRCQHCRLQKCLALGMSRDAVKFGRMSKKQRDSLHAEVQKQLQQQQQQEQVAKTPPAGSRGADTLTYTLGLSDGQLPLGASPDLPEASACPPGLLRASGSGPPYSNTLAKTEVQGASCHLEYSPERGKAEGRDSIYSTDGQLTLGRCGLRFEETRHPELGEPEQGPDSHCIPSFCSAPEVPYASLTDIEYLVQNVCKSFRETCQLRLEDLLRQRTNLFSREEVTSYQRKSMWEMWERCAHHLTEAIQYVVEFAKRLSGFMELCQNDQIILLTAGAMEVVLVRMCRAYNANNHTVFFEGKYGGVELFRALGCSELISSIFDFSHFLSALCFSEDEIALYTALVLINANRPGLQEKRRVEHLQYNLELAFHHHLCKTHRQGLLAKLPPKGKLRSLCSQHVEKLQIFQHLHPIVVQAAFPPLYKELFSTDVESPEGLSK
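ROR gamma transcriptional activity was tracked as Gal4-UAS luciferase output in stably transfected Drosophila Schneider cells, with compound added 1 hr before 700 uM copper sulfate induction and a 20 hr ambient-temperature incubation.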
Six1-Eya2 inh: blocks human Six1 binding to Eya2 | Q15475+O00167 | AlphaScreen GST-Six1/His-Eya2 binding, biochemical; hits give low values | activity change, % (concentration not given with the values) | hit rate 0.56% among 360,000 | AID 651725; in the data active = activity change below about -65%; inconclusive = mostly about -30% to -63%
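AlphaScreen luminescence read after one hour at 37 °C in darkness. Pin-transferred compounds met GST-Six1 and His-Eya2 protein (5X stock 250 nM/500 nM) plus glutathione donor and Ni-chelate acceptor beads (5X, 50 ug/mL).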
Hits are given with their value; n = inactive; u = inconclusive; x = no result shown; [ ] = dose if it differs, or a comment. Unless noted, calls follow the shape of the dose curve; as a rule, active = well fitted curve in the direction sought with a large enough effect; inconclusive = small, poorly fitted or top-dose-only effect, or another doubt; inactive = no such curve, though single readings can be large; an effect the other way counts as inactive or inconclusive.

SMILES | PKM2 act | CtBP-E1A inh | Gal4-VP16 FLuc | RORgamma inh | Six1-Eya2 inh
O=c1cc(CSc2nc(NCc3ccccc3)c3ccccc3n2)nc2ccc(Cl)cn12 | n | n | n | 4.5µM | n
CCCn1c(NCc2ccccn2)nc2ccccc21 | n | n | n | 14µM | n
CC(C)(C)c1cn(-c2ccc(Cl)cc2)c(=S)[nH]1 | n | n | 5.6µM | 4.5µM | n
CCCCN1CNC(=S)N(c2ccccc2OCC)C1 | n | n | 14µM | 11µM | n
CCn1cc(-c2cc(C(=O)O)c3ccccc3n2)cn1 | n | n | u | 5.6µM | n
CC(=O)c1cccc(NC(=O)C2(C)Cc3c(-c4cccc(C(F)(F)F)c4)ccnc3O2)c1 (stereo not drawn) | x | n | x | x | n
CCCN1CNC(=S)N(c2cccc(C)c2)C1 | n | n | n | 11µM | n
O=C(Nc1nnc(-c2ccc3c(c2)CCCC3)o1)C1COc2ccccc2O1 (stereo not drawn) | n | n | 7.94µM | 3.55µM | n
Cc1c(Cl)cccc1NC(=S)NCC1COc2ccccc2O1 (stereo not drawn) | n | n | u | 6.3µM | n
Cc1sc2ncnc(NCC3CCCO3)c2c1C (stereo not drawn) | n | n | u | n | n
O=C1NC(c2cccc([N+](=O)[O-])c2)Oc2ccccc21 (stereo not drawn) | n | n | n | n | n
Cc1ccoc1C(=O)Nc1ccc2ccccc2c1 | n | n | u | u | n
C=CCNC(=O)c1ccccc1NC(=O)c1ccccc1 | n | n | n | n | n
S=C(NCc1ccc2c(c1)OCO2)NC1CC1 | n | n | u | 13µM | n
Cc1cc(O)c(C=O)c2c1C(=O)Oc1c(CO)c(O)c3c(c1O2)C(O)OC3=O (stereo not drawn) | n | n | n | n | -80
CCn1c(-c2ccc(N)cc2)nc2ccccc21 | n | n | n | n | n
COc1ccc(C(O)C(CN2CCOCC2)c2ccccc2)cc1F (stereo not drawn) | n | n | x | n[0.365 µM] | n
Cc1noc(C)c1-c1cc(NC2CCNCC2)ncn1 | x | x | n | n | x
CN(CC(=O)Nc1cccc(F)c1)C(=O)CC1CCCCC1 | x | n | x | x | n
Cc1cc(C)nc(/N=C(\NC(=O)C(C)(C)C)Nc2ccccc2)n1 | n | n | n | n | n
Cc1cc(C)cc(Nc2ncc3c(n2)CCCC3=O)c1 | n | n | 11µM | 11µM | n
O=C(N/N=C/c1ccco1)c1cccc(N2CCCC2=O)c1 | n | n | n | u | n
O=S(=O)(c1ccccc1)N1N=C(c2ccc(O)cc2)CC1c1ccco1 (stereo not drawn) | n | n | 20µM | n | n
CCOC(=O)N(C)c1c(CC)nc2c(OCc3ccc(S(C)(=O)=O)cc3)cccn12 | x | n | x | x | n
CCCN1C(=O)/C(=C/c2ccc(C)s2)NC1=S | n | n | 10µM | 5.62µM | n
SMILES | PKM2 act | CtBP-E1A inh | Gal4-VP16 FLuc | RORgamma inh | Six1-Eya2 inh
COc1ccc(O)c(/C=N/NC(=O)c2cccc(N3CCCC3=O)c2)c1 | n | u | 3.5µM | 3.5µM | u
Cc1sc2nc(SCC(=O)NCc3ccco3)n(CCc3ccccc3)c(=O)c2c1C | n | n | u | 12.6µM | n
COc1ccc(C(=O)NC(=S)Nc2ccc(CN3CCCCC3)cc2)cc1Cl | n | n | u | 20µM | n
CC(=O)Nc1ccc(NC(=S)NC(=O)/C=C/c2ccc(Cl)cc2)cc1 | n | n | n[10 µM] | n | n
COc1cc(C(=O)NN=Cc2ccc(N(C)C)cc2)cc(OC)c1OC | x | n | x | x | n
COc1ccccc1Cc1c(-c2ccccc2)nc2c(C)cc(Br)cn12 | x | n | x | x | n
C/C=C\C=C/C(=O)Nc1cccc(C2=NOC3(C2)C[C@@H](C(N)=O)N(C(=O)/C=C/CC)C3)c1 (stereo partly drawn) | u | n | n | n | n
NS(=O)(=O)c1ccc(CCNCc2cc(Cl)ccc2OCc2ccccc2)cc1 | n | n | u | u | n
Cc1ccc2nc(-c3ccccc3N)[nH]c2c1 | n | n | n[10 µM] | 10µM | n
COC(=O)[C@@]12C[C@@H](CC(=O)NCCCN3CCCC3=O)C(=O)N(Cc3ccco3)C1=CCC(C)(C)C2 | x | n | x | x | n
CCn1cc(-c2cc(C(=O)O)c3ccccc3n2)c(C)n1 | n | n | n | u | n
COc1ccc(Cc2nnc(SCC(=O)Nc3nc(C)cs3)o2)cc1 | n | n | n | 35µM | n
CCc1sc(C(=O)Nc2ncccc2C)cc1C | n | n | n | n | n
CCOc1ccc(NS(=O)(=O)c2ccc(C(=O)N3CCN(C(C)=O)CC3)cc2)cc1 | n | n | 20µM | u | n
COc1cc(CNCc2ccccn2)ccc1OCc1cccc(Cl)c1 | n | n | u | 4µM | u
NS(=O)(=O)c1ccc(Nc2nc3ccccc3nc2NS(=O)(=O)c2cccc([N+](=O)[O-])c2)cc1 | n | n | n | n | n
O=C(CC1S/C(=N/N=C2CCCCCC2)NC1=O)Nc1ccc(Br)cc1F (stereo not drawn) | n | n | 5.62µM | 2.24µM | n
COCOc1cc(OC)ccc1C(=O)/C=C/c1cccc(C(F)(F)F)c1 | x | x | n | n | x
COCCN(C(=S)Nc1ccccc1C)C(C)c1ccco1 (stereo not drawn) | n | n | n | u | n
Cc1cc(NC(=O)CSc2ccc(-c3ccccc3)nn2)no1 | 15.8µM | n | n | n | n
Cc1ccccc1S(=O)(=O)NNC(=O)C(=O)NNc1ccccn1 | n | -71.2 | n | n | -81.7
COC(=O)C(CC(=O)c1cccc(OC)c1)c1ccc(F)cc1 (stereo not drawn) | n | n | n | n | n
CC1(C)C2CC=C(/C=N/NC(=S)Nc3cccnc3)C1C2 (stereo not drawn) | n | n | 1.3µM | 0.5µM | n
Cc1cc(NC(=O)CSc2ccc3nnc(-c4cccs4)n3n2)no1 | u | -67.6 | n | n | u
Cc1cc(NC(=O)CC#N)n(-c2nc3ccccc3[nH]2)n1 | n | n | u | u | n
SMILES | PKM2 act | CtBP-E1A inh | Gal4-VP16 FLuc | RORgamma inh | Six1-Eya2 inh
Cc1ccc(SC(CC(=O)c2ccc(C)cc2)C(=O)O)cc1 (stereo not drawn) | n | n | u | u | n
C/C(=N\NC(N)=S)c1ccc2c(c1)OCCO2 | n | n | u | 5µM | n
CC1(C)CC(CCC(=O)NC(=S)Nc2ccccc2Cl)C(=O)O1 (stereo not drawn) | n | x | u | 17.8µM | n
CC1=NN(C(=O)c2ccc(Cn3cc([N+](=O)[O-])cn3)cc2)C(O)(C(F)(F)F)C1 (stereo not drawn) | n | n | 12.6µM | 10µM | n
Cc1cc(Cl)nc(-n2nc(C)cc2C)n1 | n | n | 13µM | 3.5µM | n
COc1ccc2c(c1)[nH]c1c(N3CCSCC3)ncnc12 | n | n | u | u | n
Cc1ccc(S(=O)(=O)NCCc2nnc3ccc(N4CCOCC4)nn23)cc1 | x | n | x | x | n
COc1ccc2nc(NC(=O)c3cccc(-c4cc5ccccc5oc4=O)c3)sc2c1 | n | n | 10µM | 10µM | n
Cc1cc(=O)[nH]c2c(C)cc(S(=O)(=O)N3CCOCC3)cc12 | x | n | x | x | n
Cc1[nH]n(C(N)=S)c(=O)c1N=Nc1cccc(C(F)(F)F)c1 | x | n | 0.4µM | 0.11µM | n
C=CCn1c(C)c(C(C)=O)c(N2CCN(C(c3ccccc3)c3ccccc3)CC2)nc1=S | n | n | u | 17.8µM | n
Cc1ccc(NC(=O)c2ccc(NCCN)c([N+](=O)[O-])c2)cc1 | n | n | n | 6.3µM | n
Cc1ccc(C2N(c3nccs3)C(=O)C3CCCN32)cc1 (stereo not drawn) | n | n | n | 12.6µM | n
COc1ccc(C(O)c2nc(-c3cnn(C)c3)cs2)cc1 (stereo not drawn) | x | n | x | x | n

Source: PubChem
